This is one part of a sample in which hits are shown more often than they occur.
RECQ1 inh-1 – blocks DNA unwinding by human RECQ1; Potency, µM (series often up to 57.3 µM), usual class: inhibitors; RECQ1 DNA unwinding, red fluorescence kinetic read; actives 0.54% (n = 240,000); further: nearly all actives have a fitted effect of over 30% in size
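50 nM RECQ1T1 preincubated 15 min with compound in Tris pH 8.0 buffer with MgCl2, DTT, Tween-20 and 2.5 ug/ml poly(dI-dC); started with 200 nM TAMRA/BHQ-2 forked duplex and 2 mM ATP. Unwinding read as fluorescence (525/598 nm), two reads 2 h apart.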
KDM4E inh – inhibitors of human JMJD2E histone demethylase. Potency, µM (series often up to 57.1 µM), hits mostly inhibitors. JMJD2E catalytic domain, FDH-coupled NADH fluorescence (FDH is formaldehyde dehydrogenase). actives 1.6% (n = 230,000). AID 2147. B2RXH2; active means well fitted inhibition curve with a large enough effect, not every such curve was filed as active; inconclusive means small, poorly fitted or top-dose-only effect, or another doubt; inactive means no such curve, though single readings can be large or run the other way; further: nearly all actives have a fitted effect of over 50% in size
KAT2A inh – inhibitors of human GCN5L2 histone acetyltransferase. actives 0.21% (n = 390,000). Q92830. GCN5L2 HAT assay, ThioGlo1 CoA-SH fluorescence. Potency, µM (series often up to 58.9 µM), most hits filed as inhibitors
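ThioGlo1-coupled HAT assay: 20nM GCN5L2, 70uM acetyl-CoA, 75uM H3(1-25) peptide, pH 7.5. Fluorescence read at 340/540nm at start and after 20 min at room temperature.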
BLM helicase inh – inhibitors of human Bloom syndrome helicase BLM | Potency, µM (top dose mostly 56.1 µM), most hits filed as inhibitors | P54132 | recombinant BLM DNA unwinding, fluorescence dequenching | actives 0.2% (n = 350,000) | AID 2528; further: nearly all actives have a fitted effect of over 35% in size
L3MBTL1 block – blocks human L3MBTL1. Q9Y468. AlphaScreen L3MBTL1–H3K9me1 peptide binding. Potency, µM (series often up to 57.1 µM), hits mostly inhibitors. actives 0.66% (n = 230,000). AID 485360; further: nearly all actives have a fitted effect of over 60% in size
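AlphaScreen proximity signal between nickel-chelate acceptor and streptavidin donor beads (final 10 ug/mL) reports binding of 50 nM L3MBTL1 to 75 nM biotin-H3 K9me1 peptide; complex incubated with compounds 30 min at room temperature; cefsulodin titration as control.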
APE1 inh – blocks human APE1 abasic DNA cleavage; P27695; recombinant APE1, TAMRA/BHQ-2 abasic DNA cleavage fluorescence; Potency, µM (highest dose often 65.8 µM), actives largely listed as inhibitors; actives 0.35% (n = 350,000); AID 2517; further: nearly all actives have a fitted effect of over 55% in size
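Incision of a quenched TAMRA/BHQ-2 THF abasic-site duplex (50 nM) by 0.75 nM APE1, after 15 min compound preincubation, measured as fluorescence increase over three 60 s reads. Values normalized to buffer, DMSO and NSC13755 control wells.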
RECQ1 inh conf – confirmation of human RECQ1 helicase inhibitors. shares compounds with RECQ1 inh-1. RECQ1 helicase DNA unwinding, fluorescence. Potency, µM (doses to about 229 µM), most hits filed as inhibitors. actives 28% (n = 610). AID 2708; further: nearly all actives have a fitted effect of over 45% in size
ADP FP counter – counter-screen for RECQ1 inhibitors: ADP displacement | shares compounds with RECQ1 inh-1 | ADP fluorescence polarization displacement counterscreen | Potency, µM (top dose mostly 228 µM), most hits filed as inhibitors | actives 27% (n = 530); further: nearly all actives have a fitted effect of over 45% in size
RECQ1 inh-2 – confirmation of human RECQ1 helicase inhibitors; shares compounds with RECQ1 inh-1; recombinant RECQ1 DNA unwinding, red fluorescence; Potency, µM (doses to about 119 µM), hits mostly inhibitors; actives 15% (n = 1,100); AID 504841; further: nearly all actives have a fitted effect of over 50% in size
Of the large screens only hits and unclear results are named; the others gave an inactive call (follow-up assays come after a bar, where shown); ! = not active in a repeat. Unless noted, the call rests on the fitted dose curve; in most records, active means well fitted curve in the direction sought with a large enough effect; inconclusive means small, poorly fitted or top-dose-only effect, or another doubt; inactive means no such curve, though single readings can be large; an effect the other way counts as inactive or inconclusive.

CCCCC#Cc1ccc(C(=O)NNC(=O)Nc2ccccc2)o1	RECQ1 inh-1 28µM, KAT2A inh inconclusive | RECQ1 inh-2 inconclusive
CCOC(=O)Cc1cc(=O)n(-c2nc3ccccc3s2)[nH]1	RECQ1 inh-1 inconclusive, KDM4E inh inconclusive, KAT2A inh inconclusive, L3MBTL1 block 28µM, APE1 inh inconclusive | RECQ1 inh-2 inactive
Cc1ccccc1NC(=O)Cn1nc(C(=O)O)c2ccccc2c1=O	none (no result: RECQ1 inh-1, KDM4E inh, L3MBTL1 block)
O=C(Cc1cccc2ccccc12)NN1C(=O)CSC1=S	none
Cc1ccc(S(=O)(=O)c2cc3c(=O)n4ccccc4nc3n(Cc3ccco3)c2=N)cc1	RECQ1 inh-1 14µM, KDM4E inh inconclusive, APE1 inh inconclusive | RECQ1 inh-2 inconclusive
O=S(=O)(c1ccccc1)c1nc(NC2CC2)sc1Cl	RECQ1 inh-1 40µM, L3MBTL1 block inconclusive | RECQ1 inh-2 inactive
O=C(O)c1ccc2nc(-c3ccccc3)sc2c1	KDM4E inh inconclusive
Cc1ccc(CNC(=O)C2CC(c3ccccc3F)=NO2)cc1 (centres undefined)	none (no result: L3MBTL1 block)
Nc1ccccc1S(=O)(=O)O	APE1 inh inconclusive (no result: KDM4E inh, KAT2A inh, BLM helicase inh, L3MBTL1 block)
CCc1nnc(SCc2nc(-c3ccc(OC)cc3)oc2C)c2cc3sccc3n12	none (no result: RECQ1 inh-1, KDM4E inh, L3MBTL1 block, APE1 inh)
c1ccc2sc(N3CCOCC3)nc2c1	none
COc1ccccc1CNC(=O)COC(=O)c1cc(C)nc2ccccc12	none (no result: RECQ1 inh-1, KDM4E inh, BLM helicase inh)
CC(C)[C@H](NS(=O)(=O)c1ccc2c(c1)OCCO2)C(=O)OCC(=O)Nc1cc(Cl)ccc1Cl	RECQ1 inh-1 50µM | RECQ1 inh-2 inactive
CCOC(=O)C1=C(O)/C(=C/c2cc(OC)c(O)c(OC)c2)SC1=Nc1ccc(OC)cc1	RECQ1 inh-1 14µM, APE1 inh inconclusive | RECQ1 inh-2 inconclusive
O=c1oc2ccccc2c2oc3cc(O)c(O)cc3c12	RECQ1 inh-1 25µM, KDM4E inh 28µM, BLM helicase inh 10µM!, L3MBTL1 block inconclusive, APE1 inh inconclusive | RECQ1 inh-2 35µM
CCc1ccc(N2C(=O)CN(Cc3sccc3C)C2=S)cc1	RECQ1 inh-1 1.6µM (no result: L3MBTL1 block) | RECQ1 inh conf inactive | ADP FP counter inactive | RECQ1 inh-2 inactive
COc1cc(N2CCCC2)c(OC)cc1/C=C(/C#N)c1cccc(F)c1	RECQ1 inh-1 4µM (no result: L3MBTL1 block) | RECQ1 inh conf inconclusive | ADP FP counter inconclusive
COc1ccc(C(CC(=O)N2CCCC2)c2c(OC)cc(OC)c3c(-c4ccccc4)cc(=O)oc23)cc1 (centres undefined)	RECQ1 inh-1 13µM, KDM4E inh inconclusive, BLM helicase inh inconclusive, APE1 inh 10µM (no result: L3MBTL1 block) | RECQ1 inh-2 20µM
CC(C)[C@H](NS(=O)(=O)c1ccc2c(c1)OCCO2)C(=O)OCC(=O)Nc1ccccc1Cl	none
CN1/C(=C\C(=S)NC(=O)c2ccccc2Cl)C(C)(C)c2ccccc21	RECQ1 inh-1 25µM, L3MBTL1 block inconclusive | RECQ1 inh-2 inconclusive
CCCCc1cc(=O)oc2cc(C)c(CN3CCCC3)c(O)c12	RECQ1 inh-1 13µM, KDM4E inh inconclusive, KAT2A inh inconclusive, BLM helicase inh inconclusive, L3MBTL1 block inconclusive | RECQ1 inh conf 20µM | ADP FP counter 50µM | RECQ1 inh-2 inconclusive
C=CCOC(=O)c1ccc(N2CCN(c3ccccc3)CC2)nc1	none (no result: RECQ1 inh-1, KDM4E inh, L3MBTL1 block)

Screening data: PubChem, National Center for Advancing Translational Sciences (NCATS)
